The antibiotic and cytotoxicity screens of Wong et al. (2023)
The whole screen tested about 39,000 compounds, of which about 1,500 (3.8%) were called active. This excerpt belongs to a sample that is enriched for actives.

system: HSkMC (human skeletal muscle cells); assay: cytotoxicity call (relative viability < 0.9); conditions: 10 µM

SMILES	cytotoxicity call
C[C@@H]1CN([C@H](C)CO)C(=O)c2c(c3ccccc3n2C)-c2ccccc2CO[C@@H]1CN(C)C(=O)Nc1ccc(-c2ccccc2)cc1	inactive
COCCOC(=O)N1C(=O)[C@@]2(c3cc(C#Cc4ccc(OC)cc4)ccc31)[C@H](c1ccccc1OCCO)N1[C@H](c3ccccc3)[C@H](c3ccccc3)OC(=O)[C@H]1[C@@H]2C(=O)N1CCN(c2ncccn2)CC1	inactive
C[C@@H]1CN([C@@H](C)CO)C(=O)c2cc(NS(=O)(=O)c3ccc(F)cc3)ccc2O[C@@H]1CN(C)CC1CC1	inactive
C[C@@H]1CN([C@@H](C)CO)C(=O)c2c(c3ccccc3n2C)-c2ccccc2CO[C@H]1CN(C)C(=O)Nc1cccc(Cl)c1Cl	inactive
C[C@@H]1CN([C@H](C)CO)C(=O)c2cccc(NC(=O)Nc3ccccc3)c2O[C@@H]1CN(C)Cc1ccc(C(=O)Nc2ccccc2N)cc1	inactive
COc1ccc(S(=O)(=O)N(C)C[C@@H]2Oc3ccc(NS(C)(=O)=O)cc3CC(=O)N([C@H](C)CO)C[C@H]2C)cc1	inactive
C[C@H](CO)N1C[C@H](C)[C@H](CN(C)Cc2ccc(Oc3ccccc3)cc2)Oc2ccc(NC(=O)Cc3cn(C)c4ccccc34)cc2CC1=O	inactive
O=C(NCCO)c1cc2ccccc2oc1=O	inactive
C[C@H](CO)N1C[C@H](C)[C@H](CN(C)Cc2ccccc2)OCCCC[C@H](C)Oc2ccc(NC(=O)Nc3ccc(F)cc3)cc2C1=O	inactive
C[C@H]1CN([C@@H](C)CO)S(=O)(=O)c2ccc(C#Cc3ccncc3)cc2O[C@@H]1CN(C)S(=O)(=O)c1ccc(F)cc1	active
CCOC(=O)c1ccc(O)cc1	inactive
CC(=O)N1CCN(C(=O)Cc2ccc(S(C)(=O)=O)cc2)C[C@@H](O)C1	inactive
COC(=O)c1c2oc(c1C(=O)OC)C(=O)N[C@H](Cc1ccccc1)Cn1cc(nn1)[C@@H](Cc1ccccc1)NC(=O)N[C@H](COC(=O)NCCCCCC(=O)NO)CC2	inactive
C[C@H](CO)N1C[C@H](C)[C@@H](CN(C)C(=O)Nc2ccc(C(F)(F)F)cc2)Oc2c(NS(C)(=O)=O)cccc2C1=O	inactive
C[C@H](CO)N1C[C@H](C)[C@H](CN(C)C(=O)Nc2ccc3c(c2)OCO3)Oc2c(NC(=O)C3CC3)cccc2C1=O	inactive
C[C@H]1CN([C@@H](C)CO)C(=O)c2cc(NC(=O)Nc3cccc4ccccc34)ccc2O[C@H]1CN(C)Cc1ccc(-c2ccccc2)cc1	inactive
CC(C)(C)OC(=O)N[C@H]1CCCCC/C=C\[C@@H]2C[C@@]2(C(=O)NS(=O)(=O)C2CC2)NC(=O)[C@@H]2C[C@@H](OC(=O)N3Cc4cccc(F)c4C3)CN2C1=O	inactive
O=C(NCc1csnn1)c1csnn1	inactive
O=C(O)CCNC(=O)c1cncc(O)c1	inactive
C[C@@H]1CN([C@@H](C)CO)C(=O)c2cc(-c3cccnc3)cnc2O[C@@H]1CN(C)Cc1ccc(-c2ccccc2)cc1	inactive

SMILES	cytotoxicity call
COc1cccc(NC(=O)C[C@@H]2CC[C@H]3[C@H](COc4ccc(NC(=O)C5CCOCC5)cc4C(=O)N3C)O2)c1	inactive
C[C@@H]1CN([C@@H](C)CO)C(=O)c2cccc(NC(=O)Nc3ccc(C(F)(F)F)cc3)c2O[C@@H]1CN(C)Cc1ccc(C(F)(F)F)cc1	active
CC(=O)OC1CC(O)C(C)(C)C2CC(OC(C)=O)C3(C)C(CCC4(C)C(c5ccoc5)OC(=O)C5OC543)C12C (stereo not given)	inactive
C[C@@H]1CCCCO[C@@H](CN(C)Cc2ccc(Cl)c(Cl)c2)[C@H](C)CN([C@H](C)CO)C(=O)c2cc(NS(=O)(=O)c3ccc(F)cc3)ccc2O1	active
C=C(CO)C(=O)O[C@H]1C[C@@]2(C)OC(=O)/C(=C/C)[C@]2(O)CC[C@@]2(C)CC(=O)[C@]1(C(=C)C(=O)OC)O2	inactive
C[C@H]1CN([C@@H](C)CO)C(=O)Cc2cc(NS(=O)(=O)c3ccc(F)cc3)ccc2O[C@H]1CN(C)Cc1ccc(Cl)c(Cl)c1	inactive
CC(C)C[C@@H]1C(=O)O[C@H](C)C(=O)N(C)[C@@H](CC(C)C)C(=O)O[C@H](Cc2ccc(N3CCOCC3)cc2)C(=O)N(C)[C@@H](CC(C)C)C(=O)O[C@H](C)C(=O)N(C)[C@@H](CC(C)C)C(=O)O[C@H](Cc2ccc(N3CCOCC3)cc2)C(=O)N1C	active
O=C1O[C@@H](c2ccccc2)[C@@H](c2ccccc2)N2[C@@H](c3ccccc3OCCO)[C@]3(C(=O)Nc4ccc(C#CC5=CCCCC5)cc43)[C@@H](C(=O)O)[C@H]12	inactive
C[C@@H]1CCCCO[C@H](CN(C)Cc2ccc(Cl)c(Cl)c2)[C@@H](C)CN([C@H](C)CO)C(=O)c2cc(NC(=O)C3CCCCC3)ccc2O1	inactive
CCCn1c(=O)c(C#N)cn(C2CC2)c1=O	inactive
O=C(O)c1ccc(CCO)s1	inactive
Cc1ccc(S(=O)(=O)Nc2ccc3c(c2)C(=O)N([C@@H](C)CO)C[C@@H](C)[C@H](CN(C)Cc2ccc(Cl)c(Cl)c2)OCCCC[C@@H](C)O3)cc1	inactive
COc1ccc(NC(=O)N(C)C[C@H]2Oc3ccc(NS(=O)(=O)c4c(C)noc4C)cc3C(=O)N([C@@H](C)CO)C[C@H]2C)cc1	inactive
C[C@@H]1CN([C@H](C)CO)C(=O)c2cc(NC(=O)Nc3cccc4ccccc34)ccc2O[C@@H]1CN(C)Cc1ccc(Oc2ccccc2)cc1	inactive
COc1ccc(S(=O)(=O)Nc2ccc3c(c2)CC(=O)N([C@H](C)CO)C[C@@H](C)[C@@H](CN(C)S(=O)(=O)c2ccc(OC)cc2)O3)cc1	inactive
C[C@H]1CN([C@@H](C)CO)C(=O)Cc2cc(NC(=O)Nc3cccc4ccccc34)ccc2O[C@@H]1CN(C)Cc1ccc(-c2ccccc2)cc1	active
COc1ccccc1S(=O)(=O)N[C@H]1CC[C@@H](CCNC(=O)C2CC2)O[C@@H]1CO	inactive
C[C@H](CO)N1C[C@H](C)[C@H](CN(C)Cc2ccc(C(F)(F)F)cc2)Oc2c(NC(=O)Nc3ccccc3)cccc2C1=O	inactive
COc1cc(Nc2ncc(F)c(Nc3ccc4c(n3)N(COP(=O)(O)O)C(=O)C(C)(C)O4)n2)cc(OC)c1OC	active
COC(=O)c1c(CC[C@@H](CO)NC(=O)N[C@H](Cn2cc(Cc3ccccc3)nn2)C(C)C)oc(C(C)=O)c1C(=O)OC	inactive

SMILES	cytotoxicity call
C[C@@H]1CN([C@H](C)CO)C(=O)c2cc(NS(=O)(=O)c3ccc(Cl)cc3)ccc2O[C@@H](C)CCCCO[C@@H]1CN(C)C(=O)Cc1ccccc1	inactive
COc1ccc(S(=O)(=O)N(C)C[C@H]2Oc3ccc(NC(=O)Cc4ccccc4)cc3C(=O)N([C@@H](C)CO)C[C@@H]2C)cc1	inactive
CC(C)(O)C#Cc1ccc([C@H]2[C@H](CO)N3CCCCN(S(C)(=O)=O)C[C@@H]23)cc1	inactive
COc1ccc(CN(C)C[C@@H]2OCCCC[C@H](C)Oc3ccc(NS(=O)(=O)c4ccc(Cl)cc4)cc3C(=O)N([C@H](C)CO)C[C@H]2C)cc1	inactive
COc1ccccc1C#Cc1ccc2c(c1)O[C@H](CN(C)Cc1cncnc1)[C@H](C)CN([C@H](C)CO)S2(=O)=O	inactive
C[C@H](CO)N1C[C@H](C)[C@H](CN(C)Cc2ccc(Oc3ccccc3)cc2)Oc2c(NC(=O)Nc3ccc(C(F)(F)F)cc3)cccc2C1=O	active
Cc1ccc(S(=O)(=O)N(C)C[C@H]2Oc3ncc(Br)cc3C(=O)N([C@H](C)CO)C[C@H]2C)cc1	inactive
C[C@@H](O)[C@@H](O)[C@@H](O)C/C=N/NC(=O)c1ccc(C(=O)NO)cc1	inactive
C[C@@H]1CN([C@@H](C)CO)C(=O)c2cc(NS(=O)(=O)c3cccs3)ccc2O[C@@H](C)CCCCO[C@H]1CN(C)Cc1ccccc1	inactive
O=c1[nH]c2ccc(F)cc2[nH]1	inactive
C[C@@H]1CN([C@H](C)CO)C(=O)c2cccc(NC(=O)Nc3cccc4ccccc34)c2O[C@@H]1CN(C)C(=O)Nc1ccccc1	inactive
C[C@@H]1CN([C@@H](C)CO)C(=O)Cc2cc(NC(=O)Nc3cccc4ccccc34)ccc2O[C@@H]1CN(C)S(=O)(=O)c1cccs1	inactive
O=C1CN(S(=O)(=O)Cc2ccccc2)C[C@H]2[C@H](c3ccc(C#Cc4ccc(F)cc4)cc3)[C@H](CO)N12	active
OC[C@H]1CC[C@@H]2O[C@H](CCc3ccc(C#Cc4ccccc4)cc3)[C@H](n3cc(-c4ccccc4)nn3)C[C@@H]2O1	active
COc1ccc(NC(=O)N(C)C[C@@H]2Oc3ccc(NC(=O)Cn4cnnn4)cc3CC(=O)N([C@H](C)CO)C[C@H]2C)cc1	inactive
C[C@@H]1CN([C@@H](C)CO)C(=O)c2cc(C#CC(C)(C)O)cnc2O[C@H]1CN(C)C(=O)CN(C)C	inactive
C[C@H](CO)N1C[C@H](C)[C@@H](CN(C)Cc2ccc(Cl)c(Cl)c2)Oc2ccc(NS(=O)(=O)c3ccc(F)cc3)cc2C1=O	inactive
C[C@@H]1CN([C@H](C)CO)C(=O)Cc2cc(NC(=O)CCC(F)(F)F)ccc2O[C@H]1CN(C)Cc1ccc(-c2ccccc2)cc1	inactive
O=C(C[C@@H]1CC[C@@H](NC(=O)CN2CCOCC2)[C@@H](CO)O1)NCCc1ccccc1	inactive
C[C@H]1CN([C@@H](C)CO)C(=O)c2cc(NC(=O)Nc3ccc4c(c3)OCO4)ccc2O[C@H]1CN(C)Cc1ccc(Cl)c(Cl)c1	inactive
